In PubChem BioAssay (NCI):
The panel holds about 83,000 compounds, 20% with a hit somewhere; the sample as a whole holds those more often.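 The endpoint reported here, percent growth, reads 100 for growth as untreated, 0 for no net growth and -100 for all cells dead.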 Calls of active or inactive are those of the source. Rule for the calls: active = growth percent below 10; inactive = the rest.

Legend:
Assay in all cases: NCI-60 one-dose screen, 48 h (100 = growth as untreated, 0 = no growth, -100 = all killed)
Settings in all cases: 10 µM unless noted
[1] = tested on: DU-145 prostate
[2] = tested on: K-562 leukemia
[3] = tested on: MALME-3M melanoma
[4] = tested on: MDA-MB-231 breast
[5] = tested on: RXF 393 renal
[6] = tested on: SF-268 CNS
[7] = tested on: SF-295 CNS
[8] = tested on: UACC-257 melanoma
[9] = tested on: M14 melanoma
[10] = tested on: HCT-15 colon
[11] = tested on: HT29 colon
[12] = tested on: SNB-75 CNS
[13] = tested on: SNB-19 CNS
[14] = tested on: U251 CNS
[15] = tested on: PC-3 prostate
[16] = tested on: SK-MEL-5 melanoma
[17] = tested on: UACC-62 melanoma
[18] = tested on: LOX IMVI melanoma
[19] = tested on: SK-MEL-28 melanoma

Measured: growth

c1ccc2sc(SCCCn3ccnc3)nc2c1
inactive: [1] 101% | [2] 103% | [3] 96.1% | [4] 89.6% | [5] 95.2% | [6] 98.4% | [7] 97.4% | [8] 87.3% | [9] 102% | [10] 98.3% | [11] 67% | [12] 117% | [13] 94% | [14] 88.2% | [15] 80.1% | [16] 92.1% | [17] 87.8% | [18] 96.5% | [19] 109%

CN(C)CCCC(=O)Nc1ccc(Cn2nnc3c2C(=O)c2nnn(Cc4ccc(NC(=O)CCCN(C)C)cc4)c2C3=O)cc1
active: [3] -33.4% | [4] 3.74% | [12] -94.9% | [18] 6.92%
inactive: [1] 86% | [2] 70.1% | [5] 90.8% | [6] 80.6% | [7] 77.8% | [8] 47.9% | [9] 85.8% | [10] 94.5% | [11] 10.5% | [13] 82.7% | [14] 90.2% | [15] 88.1% | [16] 50.3% | [17] 75.7% | [19] 56.5%

O=C1c2c[n+](Cc3ccccc3)ccc2-c2nc3ccccc3c3ccnc1c23
inactive: [10] 18.6%
active: [1] -89.5% | [2] -6.85% | [3] -95.7% | [4] -14% | [5] -57.1% | [6] -1.74% | [7] -17.4% | [8] -67.9% | [9] -68.4% | [11] -25% | [12] -80.7% | [13] -72.2% | [14] -77% | [15] -7.15% | [16] -93.9% | [17] -58.5% | [18] -37.1% | [19] -34.3%

CS(=O)(CCCCN=C=S)=NC(=O)c1c(F)c(F)c(F)c(F)c1F (centres undefined)
inactive: [1] 91.1% | [2] 60.8% | [3] 58.7% | [4] 91.8% | [5] 94.2% | [6] 101% | [7] 97.8% | [8] 83.5% | [9] 98.4% | [10] 59.4% | [11] 90.2% | [12] 97.4% | [13] 90.4% | [14] 89.6% | [15] 88.6% | [16] 98.7% | [17] 88.7% | [18] 60.6% | [19] 97.6%

CC/C=C\C[C@H](O)C/C=C1/C(=O)C=C[C@@H]1C/C=C\CCCC(=O)OC(C)C
active: [2] -7.12% | [3] -56.2% | [4] 7.13% | [5] -82.7% | [7] -24.7% | [8] -51% | [9] -31.3% | [10] -33.5% | [11] -49.7% | [13] 9.75% | [14] -89.8% | [15] -0.368% | [16] -94.7% | [17] -41.7% | [18] -82.3% | [19] -41.3%
inactive: [1] 11.5% | [6] 12.9% | [12] 46%

O=C(/C=C/c1ccc(Cl)cc1)/C=C/c1cc2ccccc2[nH]c1=O
inactive: [1] 79.3% | [2] 10.1% | [3] 14.3% | [4] 63.8% | [5] 38.3% | [6] 45.2% | [7] 102% | [8] 88.9% | [9] 60.3% | [10] 69% | [12] 68.8% | [13] 83.4% | [14] 11.7% | [15] 48.8% | [16] 75.2% | [17] 52.9% | [19] 76.1%
active: [11] -0.317% | [18] -44.5%

COc1ccc(C2Nc3ccccc3-n3cccc32)cc1 (centres undefined)
inactive: [1] 111% | [2] 105% | [3] 100% | [4] 78.7% | [5] 111% | [6] 98.7% | [7] 92.4% | [8] 98.9% | [9] 99.3% | [10] 92.9% | [11] 108% | [12] 105% | [13] 97.8% | [14] 98% | [15] 71.7% | [16] 93.1% | [17] 81.9% | [18] 97.3% | [19] 106%

CC(C)[C@H]1COC(=O)N1[C@@H]1C(=O)N([C@@H](CCC(=O)N2CCN(C3CCCC3)CC2)C(=O)N[C@@H]2CCCc3ccccc32)[C@@H]1/C=C/c1cccc(Br)c1
active: [6] 8.27% | [8] -34.6% | [11] -15.3% | [16] -82.2% | [18] -32%
inactive: [1] 40.5% | [2] 41.9% | [3] 13.1% | [4] 26.3% | [5] 53.3% | [7] 51.5% | [9] 25.8% | [10] 20.9% | [12] 50% | [13] 44.7% | [14] 27.5% | [15] 29.7% | [17] 47.3% | [19] 32.2%

O=C([C@@H](COCc1ccccc1)N1C(=O)[C@@H](N2C(=O)OC[C@@H]2c2ccccc2)[C@H]1/C=C/c1ccccc1)N1CCC(CCN2CCCCC2)CC1
active: [3] -22.3%
inactive: [1] 100% | [2] 55.8% | [4] 72.6% | [5] 88.7% | [6] 77.2% | [7] 102% | [8] 64.1% | [9] 97.8% | [10] 89.2% | [11] 45.5% | [12] 90.9% | [13] 95.1% | [14] 71.5% | [15] 67.5% | [16] 81.6% | [17] 95.5% | [18] 82.1% | [19] 73.2%

Cn1c(=O)c2c(ncn2CC[N+](C)(C)C)n(C)c1=O
inactive: [1] 104% | [2] 92.1% | [3] 105% | [4] 104% | [5] 111% | [6] 98.6% | [7] 103% | [8] 94.4% | [9] 103% | [10] 112% | [11] 93.8% | [12] 90.9% | [13] 101% | [14] 101% | [15] 94.5% | [16] 102% | [17] 86.9% | [18] 99.6% | [19] 106%

CC/C(Cc1ccccc1)=C(/c1ccc(O)cc1)c1ccc(OCCN2CCCC2)cc1
active: [1] -18.6% | [2] -10.1% | [3] -72.5% | [4] -60.8% | [5] -65% | [6] 9.94% | [7] -63.1% | [8] -65.8% | [9] -70.5% | [10] -56.2% | [11] -57% | [12] -22.6% | [13] 0.126% | [14] -89.1% | [15] -32.2% | [16] -100% | [17] -77.7% | [18] -100% | [19] -84.5%

COc1cc(NCCCCN=C(N)N)c2ncccc2c1
inactive: [1] 108% | [2] 84.6% | [3] 13.6% | [4] 63.5% | [5] 112% | [6] 30.4% | [7] 87% | [8] 102% | [9] 96.5% | [10] 99.9% | [11] 79.6% | [12] 48.6% | [13] 81.2% | [14] 48.7% | [15] 79.1% | [16] 89.2% | [17] 87.9% | [18] 101% | [19] 98.9%

COC(=O)[C@@H]1CC[C@]2(C)[C@H](CC[C@@H]3O[C@@]32C)[C@@]1(C)CC(=O)c1ccoc1
inactive: [1] 112% | [2] 100% | [3] 97.7% | [4] 88.3% | [5] 111% | [6] 103% | [7] 104% | [8] 88.4% | [9] 108% | [10] 103% | [11] 93.2% | [12] 114% | [13] 91.1% | [14] 91.8% | [15] 86% | [16] 97.4% | [17] 89.5% | [18] 98.6% | [19] 104%

COc1cnc2c(c1)C(=O)c1c-2n(CCCN2CCCC2)c(=O)c2cc([N+](=O)[O-])ccc12
inactive: [6] 17.1% | [10] 20.3% | [13] 19.8% | [15] 15.6% | [19] 29.3%
active: [1] 3.15% | [2] -12.1% | [3] -20.2% | [4] -49.1% | [5] -88.7% | [7] -6.13% | [8] -8.07% | [9] 0.878% | [11] -59.4% | [12] -3.27% | [14] -64.8% | [16] -96.8% | [17] -67.5% | [18] -82.3%

CC/C(=C(\c1ccc(O)cc1)c1ccc(OCCN(C)CCN(C)C(=O)CCCCC(=O)c2c(C)[nH]c(/C=C3\N=C(c4ccc[nH]4)C=C3OC)c2C)cc1)c1ccccc1
inactive: [1] 65.8% | [2] 42.9% | [3] 116% | [4] 35.1% | [5] 83% | [6] 75.9% | [7] 89.2% | [8] 99.8% | [9] 39.7% | [10] 60% | [11] 29.3% | [12] 105% | [13] 114% | [14] 72% | [15] 61.2% | [16] 77.8% | [17] 95.4% | [18] 44.9% | [19] 89.7%

COc1ccc(C(=O)/C=C/c2cc3ccccc3[nH]c2=O)cc1
inactive: [2] 16.7% | [3] 74.2% | [4] 56.3% | [5] 16.6% | [6] 28.9% | [7] 48.9% | [8] 59.1% | [9] 59.6% | [10] 46.4% | [13] 70.5% | [14] 31.7% | [15] 32.3% | [16] 72.5% | [17] 67.7% | [18] 10.2% | [19] 88.2%
active: [1] -26.7% | [11] 6.09% | [12] 2%
